Screening data as filed in PubChem BioAssay.
TIM10 inh: growth inhibitors of isogenic TIM10 control yeast, primary screen, counter-screen for tim10-1 yeast inhibitor project, luminescence, uHTS; S. cerevisiae TIM10 strain growth, BacTiter-Glo luminescence, 24 h; inhibition, % at 10 µM; 330,000 tested, 1.4% active; AID 463195, 2010;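 active = inhibition of 40% or more at the single tested concentration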;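 also: wild-type TIM10 isogenic control strain grown at permissive 25 °C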
tim23-1 inh: growth inhibitors of tim23-1 mutant yeast, primary screen, luminescence, uHTS; inhibition, % at 20 µM; S. cerevisiae tim23-1 growth, BacTiter-Glo luminescence, 24 h; AID 463212, 2010; 330,000 tested, 1.3% active;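 active = growth inhibition of the mutant yeast at or above 50%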;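 also: temperature-sensitive mutant grown at 25 °C; plate controls were DMSO-treated mutant yeast for no effect and medium wells lacking yeast for full effect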
SKKanGAS inh: S. pyogenes SKKanGAS growth inhibitors in kanamycin, primary screen, streptokinase expression inhibitor project, SKKanGAS strain, BacTiter-Glo luminescence; 6 h; inhibition, % at 7.5 µM; 300,000 tested, 1.3% active; AID 1662, 2009;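 active = mean replicate score, as percent of positive control median, at least 50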;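 also: strain carries kanamycin resistance gene driven by streptokinase promoter and grows in 40 µg/ml kanamycin; loss of luminescence reflects streptokinase promoter inhibition or plain growth inhibition; 0% = median of DMSO wells and 100% = positive control at its reference dose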
PfHsp90 yeast 2: growth inhibition of PfHsp90-expressing yeast, primary screen, antimalarial PfHsp90 inhibitor project, S. cerevisiae, BacTiter-Glo luminescence, single point, set 2. BacTiter-Glo ATP, 48 h; yeast lacking PDR1 and PDR3 efflux regulators. inhibition, % at 9.4 µM. 310,000 tested, 0.32% active;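 active = every replicate shows inhibition above about 80%, whatever the replicate mean, limit read from the data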;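 also: 0% = DMSO neutral controls and 100% = 20 µM radicicol positive controls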
tim10-1 inh: growth inhibitors of tim10-1 mutant yeast, primary screen, luminescence, uHTS; 330,000 tested, 2.2% active; inhibition, % at 20 µM; S. cerevisiae tim10-1 ts strain growth, BacTiter-Glo, 24 h;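 active = inhibition of at least 40%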;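 also: mutant grown at 25 °C; 0% = DMSO wells with yeast and 100% = wells holding no yeast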
ATG4B inh: ATG4B protease inhibitors, primary screen, biochemical, fluorescence, uHTS; inhibition, % at 8.33 µM; Cysteine protease ATG4B (Homo sapiens), Q9Y4P1; ATG4B cleavage of LC3-PLA2, NBD-HPC fluorescence, 1 h; 340,000 tested, 0.51% active; in the data active = inhibition above about 40%
Target sequence (Q9Y4P1 whole entry, looked up): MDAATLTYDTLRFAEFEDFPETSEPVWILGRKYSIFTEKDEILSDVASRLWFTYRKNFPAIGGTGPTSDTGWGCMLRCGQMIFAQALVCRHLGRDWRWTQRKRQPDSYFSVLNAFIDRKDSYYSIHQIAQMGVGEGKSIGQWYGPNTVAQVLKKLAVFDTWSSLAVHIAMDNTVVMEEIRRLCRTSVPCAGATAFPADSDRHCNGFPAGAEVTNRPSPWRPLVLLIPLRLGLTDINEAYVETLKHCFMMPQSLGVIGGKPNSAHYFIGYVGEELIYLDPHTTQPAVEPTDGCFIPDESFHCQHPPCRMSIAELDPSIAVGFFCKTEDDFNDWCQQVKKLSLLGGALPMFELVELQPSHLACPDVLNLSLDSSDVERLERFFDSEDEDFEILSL
tim10-1 confirm: growth inhibitors of tim10-1 mutant yeast, confirmation, single concentration, luminescence, S. cerevisiae. shares compounds with tim10-1 inh. S. cerevisiae tim10-1 ts strain growth, BacTiter-Glo, 24 h. inhibition, % at 20 µM. 7,400 tested, 56% active;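 active = inhibition of yeast growth at or above a set limit in either of two repeat tests at 20 µM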;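 also: tim10-1 mutant grown at permissive 25 °C to find synthetic lethal compounds; 0% = DMSO yeast wells and 100% = medium wells without yeast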
The depositor's hits bear a star; . = no result given. Hits are enriched below; roughly 4.7% of the tested compounds scored in any of these assays.

SMILES	TIM10 inh	tim23-1 inh	SKKanGAS inh	PfHsp90 yeast 2	tim10-1 inh	ATG4B inh	tim10-1 confirm
CCOc1nc(Nc2ccc(Cl)cc2)nc(OCC)n1	-4	29	-12	7	21	4	.
Cc1ccc(NC(=O)c2ccccc2OCC(=O)c2ccccc2)cc1	30	14	2	-15	30	1	.
Cc1ccc(NC(=S)NCCCN2CCOCC2)cc1C	13	13	3	9	4	1	.
COc1cccc(OC)c1C(=O)NC(C)C12CC3CC(CC(C3)C1)C2 (stereo not given)	36	33	5	-8	38	-19	.
CCOC(=O)C(Sc1cc(-c2ccccc2)nc2ncnn12)C(C)=O (stereo not given)	11	15	-4	-6	41*	-4	30*
CCCSc1nnc(CSc2nc3ccccc3s2)n1-c1ccccc1	22	29	-17	-1	44*	28	33*
Cc1ccccc1C(=O)Nc1nc(-c2cccnc2)cs1	-38	-28	-3	3	-8	19	.
CC(C)c1ccc(S(=O)(=O)Nc2ccc(SC(F)F)cc2)cc1	26	43	27	-38	50*	-3	28*
CCOC(=O)N1CCN(S(=O)(=O)c2ccc(C(=O)N(CCCN(C)C)c3nc4ccc(CC)cc4s3)cc2)CC1	22	18	9	-1	43*	-11	16
CCN(CC)c1ccc(NC(=O)CCCCCN2C(=O)c3ccccc3C2=O)cc1	33	43	-4	.	46*	-6	42*
COc1ccccc1C(=O)NC(=O)COC(=O)c1ccc(NC(=O)CC#N)cc1	-1	-13	13	21	10	-10	.
CC1CC(C)CN(S(=O)(=O)c2ccc(C(=O)Nc3nnc(-c4cccs4)o3)cc2)C1 (stereo not given)	18	6	82*	-54	42*	2	21
CC(NC(=O)Cc1cccs1)C(c1cccs1)N1CCN(c2ccccc2)CC1 (stereo not given)	33	37	0	-6	33	0	.
O=C1C2Sc3[nH]c(=O)sc3C(c3ccccc3)C2C(=O)N1c1ccc(Cl)cc1 (stereo not given)	39	40	.	0	42*	0	29
COc1cccc(NC(=O)C2C3CCC4C(CCC32)C4(Cl)Cl)c1 (stereo not given)	2	11	2	-71	42*	-6	29
COc1ccc(CN(C(=O)CN2C(=O)COc3ccccc32)C2CCCC2)c(OC)c1	23	40	1	-17	40*	4	15
CC(=O)c1c(C)[n+]([O-])c2ccc3c(non3O)c12	4	10	-10	8	-12	-13	.
CCC1CCCCN1Cc1cc(OC)c(O)c([N+](=O)[O-])c1 (stereo not given)	4	-1	-3	.	43*	19	14
COc1cc2c(cc1NC(=O)COC(=O)[C@@H](NC(=O)c1ccccc1)C(C)C)oc1ccccc12	24	22	31	-14	15	-11	.
Nc1nc(Nc2cccc(C(F)(F)F)c2)nc(C(F)(F)F)n1	39	42	7	45	44*	-4	35*
Cc1ccc(C(=O)COC(=O)c2cc(Cl)nc3ccccc23)cc1C	-22	9	-8	-16	19	9	.
N/C(=N\OC(=O)N1CCOCC1)c1ccc(Cl)cc1	17	33	-7	-4	61*	-3	49*
O=C(NCCc1c[nH]c2ccccc12)/C(=C/c1ccco1)NC(=O)c1ccco1	-19	10	0	2	-1	-3	.
CN(C)c1ccc(/C=C/C=C2/SC(=S)N(c3ccccc3)C2=O)cc1	36	46	25	45	44*	-5	29*
O=C(Nc1ccc(N2CCOCC2)c(Cl)c1)c1cccnc1	-2	-5	-2	31	-10	-2	.
SMILES	TIM10 inh	tim23-1 inh	SKKanGAS inh	PfHsp90 yeast 2	tim10-1 inh	ATG4B inh	tim10-1 confirm
N/C(=N\OC(=O)CCCOc1ccccc1)c1cccc([N+](=O)[O-])c1	26	32	-2	32	55*	-3	46*
COc1ccc(-c2[nH]ncc2N=Nc2ccccc2)cc1	-10	42	29	-64	58*	-20	37*
COC(=O)c1cn(-c2ccccc2)nc1-c1ccc(OC)c(OC)c1	15	38	-5	-11	42*	0	9
O=C(COc1ccccc1[N+](=O)[O-])N1CCC(Cc2ccccc2)CC1	4	9	1	-18	29	9	.
CN(C)c1cc(C(F)(F)F)nc(-c2ccccn2)n1	7	-4	11	10	3	5	.
Cc1ccc(SCc2c(-c3ccccc3)nn(C)c2Cl)cc1	2	3	31	-6	4	26	.
C=CCc1cccc(CNc2nc3ccccc3n2C(C)C)c1O	37	27	5	18	43*	20	34*
O=C(Nc1ccc(N2CCN(C(=O)c3ccccc3F)CC2)cc1)c1cncc(Br)c1	13	35	2	4	46*	-7	31*
C[C@@H]1NS(=O)(=O)[C@H]2C[C@@H]3C=C[C@]2(O3)[C@H]1OC(=O)c1ccc(C(C)(C)C)cc1	3	8	.	4	5	1	.
CCOc1ccc(C(=O)NC(=S)Nc2ccc(N3CCCCC3)cc2)cc1[N+](=O)[O-]	17	1	12	-8	18	-5	.
O=C1/C(=C/c2ccc([N+](=O)[O-])cc2)C=C(c2ccccc2)N1c1ccc(O)cc1	18	1	19	-9	41*	5	37*
Cc1cccc(C)c1NC(=S)NCCSc1ccc(Cl)cc1	31	17	45	2	42*	32	24
C/C(=N\NC(=O)Cc1csc(N2CCOCC2)n1)c1ccc(Cl)c(Cl)c1	39	18	-1	6	41*	-6	19
CCN(CC)c1ccc(NC(=O)CN2CCN(CC(=O)Nc3ccc(OC)cc3)CC2)cc1	-36	-62	1	-26	-18	-3	.
CCCN(CCC)C(=O)c1cc(-c2ccc3c(c2)OCO3)nc2ccccc12	24	42	0	-9	45*	0	11
FC(F)(F)c1cc(-c2ccccc2)nc(-n2cc(Cl)cn2)n1	3	24	-8	-2	-5	-6	.
O=C(Nc1ccc(Oc2cccnc2)cc1)C1CCN(Cc2cc(Cl)ccc2O)CC1	7	13	0	8	49*	-2	-4
COc1cc(C(c2c(C)[nH][nH]c2=O)c2c(C)[nH][nH]c2=O)ccc1OC(C)C	35	31	10	13	40*	-2	42*
CCN(CC)CCn1c2c(c(SCC(=O)Nc3cc(C)on3)nc1=O)CCCC2	2	-12	-3	-10	-14	-5	.
COc1ccccc1N(C)S(=O)(=O)c1ccc(C(=O)Nc2ccc(N3CCOCC3)cc2)cc1	35	35	3	3	47*	0	33*
